Calls of active or inactive are those of the source.

For the first experiment the following is noted: Ebola virus entry assay, ratio channel readout.
In the case of `O=C1CN=C(c2ccccc2)c2cc([N+](=O)[O-])ccc2N1`, the result was inactive. The same measure, in the same setting: the same measure for `C[C@](O)(CS(=O)(=O)c1ccc(F)cc1)C(=O)Nc1ccc(C#N)c(C(F)(F)F)c1`: “inactive”; for `CC(C=CC1=C(C)CCCC1(C)C)=CC=CC(C)=CC(=O)O`: “inactive”. The same measure, in the same setting: as for `COc1c(N2C[C@@H]3CCCN[C@@H]3C2)c(F)cc2c(=O)c(C(=O)O)cn(C3CC3)c12`, the entry is “inactive”; as for `CC(=O)N1CCN(c2ccc(OC[C@H]3CO[C@](Cn4ccnc4)(c4ccc(Cl)cc4Cl)O3)cc2)CC1`, “inactive”; as for `O=P(O)(O)C(O)(Cn1ccnc1)P(=O)(O)O`, “inactive”. The same measure, in the same setting: the same measure for `CCC1=C(C)CN(C(=O)NCCc2ccc(S(=O)(=O)NC(=O)NC3CCC(C)CC3)cc2)C1=O` (configuration not stated): “inactive”; for `CN=C(NC#N)NCCSCc1nc[nH]c1C`: “inactive”; for `CC(C)[C@H](N)C(=O)OCCOCn1cnc2c(=O)[nH]c(N)nc21`: “inactive”. For `CC(C)N(CCC(C(N)=O)(c1ccccc1)c1ccccn1)C(C)C` (configuration not stated), the outcome was inactive. As for `COCCCOc1ccnc(CS(=O)c2nc3ccccc3[nH]2)c1C` (configuration not stated), the outcome was inactive. Consider `Nc1nc2[nH]cc(CCc3ccc(C(=O)N[C@@H](CCC(=O)O)C(=O)O)cc3)c2c(=O)[nH]1`, for which the result was inactive. Consider `N[C@@H](Cc1cc(I)c(Oc2ccc(O)c(I)c2)c(I)c1)C(=O)O`, for which the outcome was inactive. Same read-out and setting: the same measure for `C[C@H](CS)C(=O)N1CCC[C@H]1C(=O)O`: “inactive”. On the same count and under the same terms, the same measure for `CCOC(=O)[C@H](CCc1ccccc1)N[C@@H](C)C(=O)N1[C@H](C(=O)O)C[C@H]2CCCC[C@@H]21`: “inactive”; for `Nc1ccn(C[C@@H](CO)OCP(=O)(O)O)c(=O)n1`: “inactive”. Still for that read-out and setting: the same measure for `CC(C)C[C@H](CN)CC(=O)O`: “inactive”; for `NC(=O)COCCN1CCN(C(c2ccccc2)c2ccc(Cl)cc2)CC1` (configuration not stated): “inactive”.

The conditions of another experiment: Ebola virus entry assay, blue channel fluorescence.
For `Cc1nnc(SCC2=C(C(=O)O)N3C(=O)[C@@H](NC(=O)Cn4cnnn4)[C@H]3SC2)s1`, the call was inactive. The same measure, in the same setting: the same measure for `CC(O)(P(=O)(O)O)P(=O)(O)O`: “inactive”; for `CC(NC(C)(C)C)C(=O)c1cccc(Cl)c1` (configuration not stated): “inactive”; for `CCC1(C)CC(=O)NC1=O` (configuration not stated): “inactive”. As for `NC(N)=NC(=O)Cc1c(Cl)cccc1Cl`, the molecule was classed as inactive. Same read-out and setting: as for `NS(=O)(=O)c1cc(C2(O)NC(=O)c3ccccc32)ccc1Cl` (configuration not stated), the entry is “inactive”. Same read-out and setting: the same measure for `CO[C@@]1(NC(=O)Cc2cccs2)C(=O)N2C(C(=O)O)=C(COC(N)=O)CS[C@@H]21`: “inactive”; for `O=C1CN=C(c2ccccc2)c2cc([N+](=O)[O-])ccc2N1`: “inactive”. For `COc1c(N2C[C@@H]3CCCN[C@@H]3C2)c(F)cc2c(=O)c(C(=O)O)cn(C3CC3)c12`, the call was inactive. Still for that read-out and setting: as for `CN=C(NC#N)NCCSCc1nc[nH]c1C`, the entry is “inactive”. Same read-out and setting: the same measure for `O=c1[nH]c(=O)n([C@H]2C[C@H](O)[C@@H](CO)O2)cc1F`: “inactive”. In the case of `COCCCOc1ccnc(CS(=O)c2nc3ccccc3[nH]2)c1C` (configuration not stated), the result was inactive. Same read-out and setting: the same measure for `C[C@H](CS)C(=O)N1CCC[C@H]1C(=O)O`: “inactive”. Still for that read-out and setting: the same measure for `O=P1(N(CCCl)CCCl)NCCCO1` (configuration not stated): “inactive”.
